# Measurements reported in the supplement of paper PMC9950053.
# Structures can show the parent of a compound that is named as a salt.
# Tested on: Danio rerio larvae (5 dpf)
# Assay: 1-h baseline activity (% time moving, periods 1-6) minus DMSO control (percentage points); higher = more locomotor activity than DMSO larvae
# Details: 10 µM; exposure time: 3 h pre-incubation + 3 h imaging
# Method: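 Wild-type 5 dpf zebrafish larvae (n=48 per drug, 96-well plates, 28.5 °C) were exposed to Tocris FDA-approved library compounds at 10 µM (0.1% DMSO) for 3 h before and 3 h during imaging. Images were taken every 6 s during visual and acoustic stimuli, and larvae were tracked with Z-LaP Tracker. Each measure is the treated-group mean minus the DMSO control mean (n=844), in percentage points. This mapping covers compounds with 5-character plate codes.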
row,Structure (SMILES),1-h baseline activity
1,COc1ccc(C(CN(C)C)C2(O)CCCCC2)cc1 (stereo unspecified) [Venlafaxine hydrochloride],-22.8
